In PubChem BioAssay (Tox21):
Inconclusive results are not listed. Activity calls are given as the source filed them. The call rests on the fitted dose curve; in most records, active means well fitted cell-killing curve with a large enough effect in the repeat runs; inconclusive means weak or mixed curves, or effect the other way; inactive means flat fitted curve, though single readings scatter.

Assay: qHTS RealTime-Glo MT Cell Viability Assay in HepG2 cells - 40 hour (AID 1224870); further: nearly all actives have a fitted effect of over 50% in size
Settings: RealTime-Glo luminescence; series mostly up to 76.8 µM; activity change, negative = cytotoxic: at the top concentration
Source text: National Center for Advancing Translational Sciences [NCATS]
NIH Chemical Genomics Center [NCGC]
U.S. Environmental Protection Agency [EPA]
National Institutes of Environmental Health Sciences [NIEHS]
National Toxicology Program [NTP]
U.S. Food and Drug Administration [FDA]
Measure of cell viability is critical in the cell-base assay. Analysis of cell viability is necessary for the characterization of cell responses to cytotoxic drugs and environmental stress. A RealTime-Glo MT Cell Viability Assay to monitor cell viability in real time of continues cell culture during 40 hours of compound treatment was used to screen Tox21 10K library compounds in HepG2 cells. The RealTime-Glo MT Cell Viability Assay is a nonlytic, homogeneous, bioluminescent method to measure cell viability in real time using a simple, plate-based method. The assay involves adding NanoLuc luciferase and a cell-permeant prosubstrate to cells in culture. Viable cells reduce the proprietary prosubstrate to generate a substrate for NanoLuc luciferase. This substrate diffuses from cells into the surrounding culture medium, where it is rapidly used by the NanoLuc Enzyme to produce a luminescent signal. The signal correlates with the number of viable cells, making the assay well suited for cytotoxicity studies.
Tox21 Assay Protocol Summary:
The mixture of HepG2 cell suspension and reagents were dispensed at 600cells/6 ul/well in 1536-well tissue culture treated black solid bottom plates using a Multidrop dispenser. After the assay plates were incubated at a 37 C/5% CO2 incubator for 5 hours, 23 nL of compounds dissolved in DMSO, positive and negative controls was transferred to the assay plate by a pintool work station. The plates were incubated at 37 C for 40 hours. The luminescence intensity were measured at 0h, 8h, 16h, 24h, 32h and 40h time points using ViewLux plate reader during compound treatment.
On the % scale 0 is the no-effect control and ±100 the full control effect; potency means the concentration at half of the fitted maximal effect.

Compound	activity change, negative = cytotoxic	Potency
Oc1cccc(O)c1O	-10.5% (inactive)	
O=C(O)C[C@H](NC(=O)OCc1ccccc1)C(=O)O	-6.13% (inactive)	
Cc1ccco1	-1.62% (inactive)	
O=C=Nc1cccc(C(F)(F)F)c1	-1.8% (inactive)	
CCCCCCCCCCC(=O)O	0.708% (inactive)	
c1ccc2c(c1)CCc1ccccc1N2		inactive
C=CC(=O)[O-].C=CC(=O)[O-].[Zn+2]	7.44% (inactive)	
CCN(CC)CCNC(=O)COc1ccc(OC)cc1	0.0707% [at 35.3 µM] (inactive)	
CCC1CO1 (stereo not given)	-2.26% (inactive)	
Cc1cccc(O)c1N	4.39% (inactive)	
COc1cc(N)c(Cl)cc1C(=O)NC1CCN(CCCOc2ccc(F)cc2)CC1OC (stereo not given)	-16.1% [at 35.3 µM] (inactive)	
CN1CC(=O)N2[C@H](c3ccc4c(c3)OCO4)c3[nH]c4ccccc4c3C[C@@H]2C1=O	0.329% [at 35.3 µM] (inactive)	
COc1ncnc(NS(=O)(=O)c2ccc(N)cc2)c1OC	-1.45% [at 35.3 µM] (inactive)	
CCC(OCCCOC)OC(C)=O (stereo not given)	-3.29% (inactive)	
C[C@@H](O)[C@H]1C(=O)N2C(C(=O)O)=C([C@H]3CCCO3)S[C@H]12	0.822% [at 35.3 µM] (inactive)	
O=C1Cc2ccccc2N1c1c(Cl)cccc1Cl	-9.89% (inactive)	
Oc1ccc(Cl)c2cccnc12	-14.7% [at 35.3 µM] (inactive)	
COC(=O)CCS	-0.985% (inactive)	
O=C1NC(=O)c2cc([N+](=O)[O-])ccc21	2.11% (inactive)	
CC1(C)S[C@@H]2[C@H](NC(=O)C(c3ccccc3)S(=O)(=O)O)C(=O)N2[C@H]1C(=O)O (stereo not given in full)	-0.0513% [at 35.3 µM] (inactive)	

Compound	activity change, negative = cytotoxic	Potency
O=[N+]([O-])c1ccc(O/N=C/c2cc(Br)c(O)c(Br)c2)c([N+](=O)[O-])c1	-21.1% (inactive)	
NCCNCCO	-2.44% (inactive)	
O[C@@H]1CO[C@H]2[C@@H]1OC[C@@H]2O	-4.37% [at 35.3 µM] (inactive)	
CCCCCCCC/C=C\CCCCCCCCCCCC(=O)O	-1.06% (inactive)	
C=C1C[C@@]23CC[C@H]4[C@@](C)(CCC[C@@]4(C)C(=O)O[C@@H]4O[C@H](CO)[C@@H](O)[C@H](O)[C@H]4O)[C@@H]2CC[C@]1(O[C@@H]1O[C@H](CO)[C@@H](O)[C@H](O[C@@H]2O[C@H](CO)[C@@H](O)[C@H](O)[C@H]2O)[C@H]1O[C@@H]1O[C@H](CO)[C@@H](O)[C@H](O)[C@H]1O)C3	-6.1% (inactive)	
Cc1c(C)c2c(c(C)c1OC(=O)CCC(=O)OCCO)CC[C@@](C)(CCC[C@H](C)CCC[C@H](C)CCCC(C)C)O2	0.854% [at 35.3 µM] (inactive)	
CCCCCCCCC(CCCCCC)C(=O)O (stereo not given)	-2.32% (inactive)	
COc1ccc(OC(=O)N(CC(=O)O)Cc2ccc(OCCc3nc(-c4ccccc4)oc3C)cc2)cc1	-2.04% [at 35.3 µM] (inactive)	
C=C(C)C(=O)OCCOCCOC(=O)C(=C)C	0.0211% (inactive)	
CCC(=O)C1CC(C(C)C)CC=C1C (stereo not given)	0.95% (inactive)	
C=C1c2cccc(O)c2C(O)=C2C(=O)[C@]3(O)C(O)=C(C(N)=O)C(=O)[C@@H](N(C)C)[C@@H]3[C@@H](O)[C@H]12	3.76% [at 35.3 µM] (inactive)	
C=C1CCC2CC1C2(C)C (stereo not given)	-0.794% (inactive)	
O=c1cc(-c2ccccc2)oc2ccc3ccccc3c12	-2.12% (inactive)	
CCCC(C(=O)OCCN(CC)CC)(c1ccccc1)c1ccccc1	-23.2% [at 35.3 µM] (inactive)	
CCCCCCC(C)(C)C(=O)O	2.27% (inactive)	
CCCCOc1ccc(OCCCN2CCOCC2)cc1	-7.21% [at 35.3 µM] (inactive)	
OCCN1CCN(CCCN2c3ccccc3Sc3ccc(Cl)cc32)CC1		23.9 µM (active)
C=C(C)CCCC(C)CCO (stereo not given)	4.12% (inactive)	
CC(=O)NC1(c2cccc(F)c2)CCN(CC[C@@]2(c3ccc(Cl)c(Cl)c3)CN(c3ccccc3)C(=O)CO2)CC1		43.8 µM (active)
O=C(O)c1cccc(-c2noc(-c3ccccc3F)n2)c1	3.31% [at 35.3 µM] (inactive)	
